Data from PubChem BioAssay (NCATS).
Results filed as inconclusive are left out. Activity calls are given as the source filed them. Calls follow the shape of the dose curve; as a rule, active = well fitted inhibition curve with a large enough effect; inconclusive = small, poorly fitted or top-dose-only effect; inactive = flat fitted curve, though single readings scatter.

Key:
[1] = qHTS profiling for inhibitors of Plasmodium falciparum proliferation (AID 504749); also: nearly all actives have a fitted effect of over 60% in size;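 as to activity, negative = inhibition: 0% = DMSO vehicle and full inhibition = artemisinin control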; settings: P. falciparum in erythrocytes, SYBR Green DNA, 72 h
In short: (§1)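 SYBR Green fluorescence of parasite DNA, read after lysis and overnight dark incubation, measured growth over 72 h in erythrocyte culture at 0.3% parasitemia and 2.5% hematocrit. Data normalised to DMSO and 0.29 uM artemisinin, with plate-drift correction.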

[2] = test system: 7G8; assay: as above; settings: P. falciparum in erythrocytes, SYBR Green DNA, 72 h; series mostly up to 28.7 µM
In short: as §1

[3] = test system: AS120; assay: as above; settings: P. falciparum in erythrocytes, SYBR Green DNA, 72 h; series mostly up to 28.7 µM
In short: as §1

[4] = test system: CP192; assay: as above; settings: P. falciparum in erythrocytes, SYBR Green DNA, 72 h; series mostly up to 28.7 µM
In short: as §1

[5] = test system: CP201; assay: as above; settings: P. falciparum in erythrocytes, SYBR Green DNA, 72 h; series mostly up to 28.7 µM
In short: as §1

[6] = test system: CP217; assay: as above; settings: P. falciparum in erythrocytes, SYBR Green DNA, 72 h; series mostly up to 28.7 µM
In short: as §1

[7] = test system: CP247; assay: as above; settings: P. falciparum in erythrocytes, SYBR Green DNA, 72 h; series mostly up to 28.7 µM
In short: as §1

[8] = test system: AA1029; assay: as above; settings: P. falciparum in erythrocytes, SYBR Green DNA, 72 h; series mostly up to 28.7 µM
In short: as §1

[9] = test system: C2A; assay: as above; settings: P. falciparum in erythrocytes, SYBR Green DNA, 72 h; series mostly up to 28.7 µM
In short: as §1

[10] = test system: CP194; assay: as above; settings: P. falciparum in erythrocytes, SYBR Green DNA, 72 h; series mostly up to 28.7 µM
In short: as §1

[11] = test system: 3D7; assay: as above; settings: P. falciparum in erythrocytes, SYBR Green DNA, 72 h; series mostly up to 28.7 µM
In short: as §1

[12] = test system: CP191; assay: as above; settings: P. falciparum in erythrocytes, SYBR Green DNA, 72 h; series mostly up to 28.7 µM
In short: as §1

[13] = test system: CP203; assay: as above; settings: P. falciparum in erythrocytes, SYBR Green DNA, 72 h; series mostly up to 28.7 µM
In short: as §1

[14] = test system: CP211; assay: as above; settings: P. falciparum in erythrocytes, SYBR Green DNA, 72 h; series mostly up to 28.7 µM
In short: as §1

[15] = test system: CP215; assay: as above; settings: P. falciparum in erythrocytes, SYBR Green DNA, 72 h; series mostly up to 28.7 µM
In short: as §1

[16] = test system: CP237; assay: as above; settings: P. falciparum in erythrocytes, SYBR Green DNA, 72 h; series mostly up to 28.7 µM
In short: as §1

[17] = test system: ATS95; assay: as above; settings: P. falciparum in erythrocytes, SYBR Green DNA, 72 h; series mostly up to 28.7 µM
In short: as §1

[18] = test system: ATS189; assay: as above; settings: P. falciparum in erythrocytes, SYBR Green DNA, 72 h; series mostly up to 28.7 µM
In short: as §1

[19] = test system: CP185; assay: as above; settings: P. falciparum in erythrocytes, SYBR Green DNA, 72 h; series mostly up to 28.7 µM
In short: as §1

[20] = test system: CP238; assay: as above; settings: P. falciparum in erythrocytes, SYBR Green DNA, 72 h; series mostly up to 28.7 µM
In short: as §1

[21] = at 28.7 µM (top of the series), parasite line A
Potency is read from the fitted curve at half-maximal effect.

C=C(CC)C(=O)c1ccc(OCC(=O)O)c(Cl)c1Cl
active: Potency ([1]; parasite line A) 12.6 µM | Potency [2] 14.1 µM | Potency [3] 12.6 µM | Potency [7] 10 µM
inactive: Potency [4] | Potency [5] | Potency [6]

O=C1OCCN1/N=C/c1ccc([N+](=O)[O-])o1
active: Potency [2] 10 µM | Potency [8] 10 µM
inactive: Potency [9] | Potency [4] | Potency [10]

CCN(CC)CCNC(=O)COc1ccc(Cl)cc1
inactive: Potency [11] | Potency [9] | Potency [12] | Potency [4] | Potency [5] | Potency [13] | Potency [14] | Potency [15]
active: Potency [3] 12.6 µM

C[C@@H]1CN(CCCn2c3ccccc3c3ccccc32)C[C@H](C)N1
active: Potency ([1]; parasite line A) 10 µM | Potency [2] 4.47 µM | Potency [8] 4.47 µM | Potency [3] 12.6 µM | Potency [9] 11.2 µM | Potency [12] 7.08 µM | Potency [16] 11.2 µM | Potency [7] 4.47 µM
inactive: Potency [4]

CN(C)CC/C=C1\c2ccccc2Sc2ccc(Cl)cc21
active: Potency ([1]; parasite line B) 8.91 µM | Potency [2] 12.6 µM | Potency [3] 11.2 µM | Potency [17] 11.2 µM
inactive: Potency [11] | Potency [4] | Potency [5]

COc1ccc(C2C(=O)c3ccccc3C2=O)cc1
inactive: activity, negative = inhibition [1, 21] 3.83% | Potency [11] | Potency [2] | Potency [8] | Potency [3] | Potency [18] | Potency [17] | Potency [9] | Potency [19] | Potency [12] | Potency [4] | Potency [10] | Potency [5] | Potency [13] | Potency [14] | Potency [15] | Potency [6] | Potency [16] | Potency [20] | Potency [7]

CCN(CC)CCOc1ccc(C(O)(Cc2ccc(Cl)cc2)c2ccc(C)cc2)cc1 (centres undefined)
active: Potency [2] 5.01 µM | Potency [8] 11.2 µM | Potency [18] 11.2 µM | Potency [15] 13.5 µM | Potency [16] 7.94 µM | Potency [7] 10 µM

CNCCC=C1c2ccccc2CCc2ccccc21
active: Potency [2] 11.2 µM | Potency [8] 4.47 µM | Potency [17] 5.62 µM | Potency [13] 7.57 µM
inactive: activity, negative = inhibition [1, 21] -6.28% | Potency [11]

CN(C)C(=S)SC(=S)N(C)C
active: Potency [11] 11.2 µM | Potency [2] 6.31 µM | Potency [3] 12.6 µM | Potency [4] 7.57 µM | Potency [16] 10 µM

COc1cccc(CCc2ccccc2OCC(CN(C)C)OC(=O)CCC(=O)O)c1 (centres undefined)
active: Potency ([1]; parasite line B) 6.31 µM | Potency [11] 10 µM | Potency [2] 0.631 µM | Potency [8] 3.98 µM | Potency [3] 4.47 µM | Potency [18] 5.62 µM | Potency [17] 5.62 µM | Potency [9] 10 µM | Potency [19] 8.91 µM | Potency [4] 16.9 µM | Potency [10] 4.78 µM | Potency [13] 3.38 µM | Potency [14] 7.57 µM | Potency [15] 8.49 µM | Potency [6] 7.94 µM | Potency [16] 1.12 µM | Potency [20] 7.08 µM | Potency [7] 5.62 µM

CCCCCCCCCCOCC(O)CN (centres undefined)
active: Potency [2] 12.6 µM
inactive: activity, negative = inhibition [1, 21] -16.8% | Potency [11] | Potency [9] | Potency [12] | Potency [5] | Potency [15] | Potency [20] | Potency [7]

Cc1ccc(O)c2ncccc12
inactive: activity, negative = inhibition ([1]; at 28.7 µM (top of the series), parasite line B) -28.2% | Potency [2] | Potency [8] | Potency [18] | Potency [17] | Potency [9] | Potency [19] | Potency [12] | Potency [4] | Potency [5] | Potency [13] | Potency [14] | Potency [15] | Potency [6] | Potency [16] | Potency [20] | Potency [7]

CCCCCCCCCCCCCCCC[N+](C)(C)CCN(Cc1ccc(OC)cc1)c1ncccn1
active: Potency [12] 0.794 µM
inactive: activity, negative = inhibition ([1]; at 12.8 µM (top of the series), parasite line A) -28.5% | Potency [18] | Potency [4] | Potency [10] | Potency [5] | Potency [13] | Potency [14] | Potency [15]

CC(C)=CCC1C(=O)N(c2ccccc2)N(c2ccccc2)C1=O
active: Potency [15] 13.5 µM | Potency [16] 11.2 µM
inactive: Potency [9] | Potency [5] | Potency [20] | Potency [7]

CC(C)NC[C@@H](O)COc1cccc2ccccc12
active: Potency [2] 5.62 µM | Potency [8] 11.2 µM | Potency [3] 8.91 µM | Potency [18] 10 µM | Potency [13] 10.7 µM | Potency [16] 5.01 µM
inactive: activity, negative = inhibition [1, 21] 4.7% | Potency [11] | Potency [9] | Potency [4] | Potency [5] | Potency [14]

Oc1ccc(O)cc1
inactive: Potency [8] | Potency [18] | Potency [17] | Potency [19] | Potency [12] | Potency [5]
active: Potency [11] 8.91 µM | Potency [13] 15.1 µM

CN=C(NC#N)Nc1ccc(C2=NNC(=O)CC2C)cc1 (centres undefined)
inactive: Potency [4] | Potency [10] | Potency [5] | Potency [13] | Potency [14] | Potency [15]

CCCOC(C(=O)OC1CCN(C)CC1)(c1ccccc1)c1ccccc1
active: Potency [2] 11.2 µM
inactive: activity, negative = inhibition [1, 21] -18.3% | Potency [4] | Potency [5] | Potency [13]
